In PubChem BioAssay AID1918969 (ICCB-Longwood Screening Facility, Harvard Medical School, 2023) one finds inhibition data, which are given here for 92 compounds.

For orientation: inhibition means the relative decrease from the control value, in per cent.

Hit rate of the full screen: of about 190,000 compounds, about 280 (0.15%) were called active. Shown is part of a subset that was picked to be rich in actives. A number with no mark means an inactive call. No stated cut-off is given here; in the data, active means inhibition above about 27% (passing the limit was not always enough); inactive means the rest.

This experiment relates to HCMV UL50-UL53 nuclear egress complex (human cytomegalovirus). In words: inhibitors of HCMV UL50-UL53 interaction, biochemical, HTRF (AID 1918969). The conditions noted are these: normalized percent inhibition, active compounds read high, concentration not given here. On the technique in general: TR-FRET usually uses a lanthanide donor and a delayed reading to cut background.
As for `COc1ccc(C(=O)CSc2nc3nc[nH]c3c(=O)[nH]2)cc1`, the inhibition was -13.4%.

Regarding `CNC(=O)COC(=O)c1ccc(Br)o1`, the inhibition is -3.2%.

Turning to `CC1CN(Cn2[nH]c(=O)ccc2=O)CC(C)O1` (configuration not stated), the inhibition is -7.4%.

On to `COc1ccc(CC(=O)OCC(=O)Nc2cc(C)ccc2C)cc1`, for which the inhibition was 20.6%.

Take `Cc1cc(NC(=O)c2ccc(N(C)C)cc2)no1`: the inhibition is 1.2%.

Take `CC(C)N(C(=O)CNc1cc(Cl)ccc1Cl)c1ccccc1`: the inhibition was -6.5%.

For `Cc1ccc(NC(=O)CCCc2nc3cccnc3n2CCC(C)C)cc1`, the inhibition is -10.6%.

In the case of `CCOC(=O)C1=C(C)N(c2ccc(OC)cc2)C(=O)/C1=C\c1ccco1`, the inhibition was -53.1%.

As for `COc1ccc(C2CC2/C(C)=N/O)cc1` (configuration not stated), the inhibition was -8.3%.

Consider `CCOC(=O)c1c(C)n(-c2ccc(Cl)cc2)c2ccc(Oc3nccc(Nc4ccccc4)c3C#N)cc12`, for which the inhibition is -12.5%.

As for `O=C1c2ccccc2C(=O)C1c1ccccc1F`, the inhibition was -3.9%.

For `Cc1noc(C)c1COc1ccc(C(=O)OCC(=O)Nc2sc3c(c2C(N)=O)CCC3)cc1`, the inhibition is 13.2%.

For the compound `Cc1c2cnn(CC(=O)NCc3ccco3)c(=O)c2c(C)n1Cc1ccccc1`, the inhibition is -1.5%.

For the compound `Cn1c2c(c3cc(C4CCCCC4)ccc31)CCCCC2=O`, the inhibition was 1.4%.

As to `CCc1nc(-c2cc(S(=O)(=O)N3CCCC(C(=O)Nc4ccc(C)c(F)c4)C3)c(C)s2)no1` (configuration not stated), the inhibition is -9.2%.

Consider `Cc1cc(C(=O)CSc2ccc(S(=O)(=O)N(C)C)cn2)c(C)n1-c1ncn[nH]1`, for which the inhibition was -15%.

For the compound `CC(C)(Oc1ccc(Cl)cc1)C(=O)OCCN1CCCC1=O`, the inhibition is 16.4%.

For `CCOCCCNC(=O)N1Cc2c(sc3c2CCCC3)-n2cccc2C1c1ccc(N(C)C)cc1` (configuration not stated), the inhibition was -33.4%.

For the compound `Cc1ccc(C2/C(=C(\O)c3ccccc3)C(=O)C(=O)N2CCN2CCOCC2)cc1` (configuration not stated), the inhibition was 0.4%.

On to `Cc1ccc(-n2ccnc(NCCc3ccccc3)c2=O)cc1`, for which the inhibition is -0.4%.

In the case of `COc1ccc(OC)c(NC(=O)Cn2cnc3c2c(=O)n(C)c(=O)n3C)c1`, the inhibition was -4.9%.

As to `CCOC(=O)c1ccc(N=C2SC(C(=O)Nc3ccc(C)cc3C)CC(=O)N2C)cc1` (configuration not stated), the inhibition is -8.2%.

Turning to `CCOC(=O)c1sc2cccc(F)c2c1S(=O)(=O)N1CC=C(c2ccccc2)CC1`, the inhibition was 6.4%.

As to `CC(C(=O)Nc1ccc(S(=O)(=O)N2CCCC2)cc1)N(C)Cc1ccc(F)cc1` (configuration not stated), the inhibition is -5%.

`CN(C)S(=O)(=O)c1ccc2nc(NC(=O)CN3C(=O)c4ccccc4C3=O)sc2c1`: the inhibition was -36.1%.

Consider `N#Cc1cccc(NC(=O)CSc2ncccn2)c1`, for which the inhibition was 14.4%.

On to `O=S(=O)(NCCc1ccccn1)c1cc(Cl)cc(Cl)c1O`, for which the inhibition is -28.9%.

On to `CCOC(=O)c1c(N)sc2c1CCC(Br)C2=O` (configuration not stated), for which the inhibition was -67.7%.

Consider `Cc1c(C(=O)O)sc2ncnc(N3CCN(c4ccccn4)CC3)c12`, for which the inhibition was -8.6%.

With `CCOc1ccc(/C=C2\SC(=O)N(CCNC(=O)c3c(CC)noc3C)C2=O)cc1OC`, the inhibition is -3.2%.

Consider `Cc1ccc(C)c2c1NC(c1ccc(Br)cc1)C1CC=CC21` (configuration not stated), for which the inhibition is -3.3%.

In the case of `O=C(COc1ccc(-c2nc(-c3ccccc3)no2)cc1)N1CCCC1`, the inhibition was -28.2%.

As to `NNC(=O)CCCc1nc2ccccc2s1`, the inhibition was -31.3%.

As to `CCOc1ccc(N2C(=O)N(CC(=O)N3CCCCC3C)c3ccccc3S2(=O)=O)cc1` (configuration not stated), the inhibition was -6.7%.

For `C#CCN1C(=O)C(c2c(-c3ccc(Cl)cc3)[nH]c3c2c(=O)n(C)c(=O)n3C)c2ccccc21` (configuration not stated), the inhibition is -14.2%.

For the compound `N#CCCn1cc(C=NCc2ccccc2)c(-c2cc3ccccc3o2)n1`, the inhibition was -30.5%.

Take `CCC(C)NS(=O)(=O)c1cc(C(=O)OC)n(C)c1C` (configuration not stated): the inhibition was -32.5%.

Take `CCOC(C)=C(C#N)C#N`: the inhibition is 5.1%.

For `CCN(C(=O)CSc1nnc(CN(c2ccc(F)cc2)S(C)(=O)=O)n1C)c1ccccc1`, the inhibition is -23.6%.

With `CCOC(=O)N1CCCC1C(=O)O` (configuration not stated), the inhibition was -17.9%.

With `O=C(CCc1nc2ccccc2s1)OCC(=O)c1ccco1`, the inhibition is -34.2%.

In the case of `C=C(C)C1Cc2c(C)nn(S(=O)(=O)c3ccc(C)cc3)c2C1` (configuration not stated), the inhibition was -7.3%.

Take `Nc1nc(Nc2ccccc2)sc1C(=O)c1ccc(Br)cc1`: the inhibition was -4.3%.

On to `O=C(CC(c1ccccc1)c1ccccc1)NCc1ccco1`, for which the inhibition is 13.4%.

`C/C(=N\O)C(C)(C)Nc1ccccc1`: the inhibition was 24.2%.

On to `Nc1nnc2c([nH]c3ccccc32)c1-c1ccccc1`, for which the inhibition is -61.1%.

In the case of `Nc1c(C(=O)N2CCc3ccccc3C2)sc(=S)n1-c1ccccc1`, the inhibition is 3.7%.

Regarding `COc1cc(-c2noc(-c3ccccc3)n2)ccc1OCC(=O)Nc1ccc(F)cc1`, the inhibition was -31.7%.

Consider `Cc1noc(C)c1C(=O)c1c(C)[nH]n(-c2ccccc2)c1=O`, for which the inhibition was -25.3%.

Regarding `O=C(CCS(=O)(=O)c1ccc2c(c1)NC(=O)CS2)NCc1ccccc1Cl`, the inhibition was -15.7%.

As for `CCn1c(=O)c(=O)n(CC)c2cc(N3CCCCC3)c(NC(=O)c3ccccc3)cc21`, the inhibition is -23.2%.

Turning to `COc1cccc(NC(=O)c2c(-c3cccnc3)noc2C)c1`, the inhibition is -15.4%.

Consider `CC1CCN(C(=O)c2cn(C)cc3c(=O)n(-c4ccccc4)nc2-3)CC1`, for which the inhibition is -66.2%.

Take `CCOC(=O)c1cccc(NC(=O)c2ccc(CN3CC(=O)N4CSCC4C3=O)cc2)c1` (configuration not stated): the inhibition is -6.4%.

As for `CCCn1c2ccccc2n2cc(-c3ccc(F)cc3)nc12`, the inhibition is -23.6%.

As for `Cc1nn(C)cc1CN(C)C(=O)c1cnn2c(C(F)(F)F)cc(-c3ccc(Br)cc3)nc12`, the inhibition is -24.9%.

`Cc1ccc(NC(=O)c2sc3ncnc(N4CCN(C)CC4)c3c2C)cc1F`: the inhibition is -16.4%.

As for `CC(C)Nc1nc(-c2ccccc2O)nc2ccccc12`, the inhibition is 54.6% (active).

Turning to `O=C(NC1CCCC1)c1ccc(Br)s1`, the inhibition was -3.7%.

As to `CCC(Sc1nc2ncccc2o1)C(=O)N(Cc1ccccc1)C(C)C` (configuration not stated), the inhibition is -29.3%.

For `COc1ccc(NC(=O)CCCSc2nc3sc(C)c(C)c3c(=O)[nH]2)cc1`, the inhibition was -2.2%.

For the compound `O=S(=O)(Nc1ccc(-c2ccc(N3CCCCC3)nn2)cc1)c1ccc(F)cc1F`, the inhibition was -38.3%.

Turning to `CCOC(=O)C1C(=O)CC(=O)C(C(=O)OCC)C1c1ccccc1` (configuration not stated), the inhibition is -6.9%.

Take `Cn1nccc1-c1nc(-c2cccc(NC(=O)Nc3ccccc3)c2)no1`: the inhibition is -30%.

In the case of `COc1ccc(OC)c(NC(=O)c2cc3c([nH]c2=O)CC(C)(C)CC3=O)c1`, the inhibition is 3.5%.

`O=C(c1c(F)c(F)c(F)c(F)c1F)N(CCO)Cc1ccccc1`: the inhibition is -6.4%.

With `COCC(=O)Nc1nc2nc(-c3ccccc3)cc(=O)n2[nH]1`, the inhibition is -6.9%.

As for `O=C(NC1CCCCC1)c1ccc(-n2ccc3ccccc32)s1`, the inhibition is 37.9% (active).

As for `CC1(C)Cc2cccc(Oc3ncnc4sccc34)c2O1`, the inhibition is -13%.

On to `O=C(Cc1nc2ccccc2n1C(F)F)c1ccccc1`, for which the inhibition is -21.1%.

As to `CCN1C(=O)c2cccc3c(S(=O)(=O)Nc4cccc(C)n4)ccc1c23`, the inhibition was -9%.

With `COc1ccc(F)cc1-c1cc(N2CCN(S(=O)(=O)c3ccc(F)c(Cl)c3)CC2)ncn1`, the inhibition is -27.5%.

Consider `COc1ccccc1N1CCN(C(=O)Cc2csc(NC(=O)Nc3ccccc3)n2)CC1`, for which the inhibition is -7.3%.

For `CCCCCC#CCC#CCCCCCCCC(=O)O`, the inhibition was -8.8%.

Consider `CC(C(=O)OCc1ccc(F)cc1)N1C(=O)c2ccccc2C1=O` (configuration not stated), for which the inhibition was -2.6%.

As to `COc1ccc(OCC(=O)N2N=C(c3ccc(Cl)cc3)CC2c2ccco2)cc1` (configuration not stated), the inhibition was -31.7%.

Turning to `COc1nc(N)c(C#N)c(-c2ccccc2)c1C#N`, the inhibition was 5.4%.

On to `CNc1nc(OC)nc(N(C)C)n1`, for which the inhibition is 11.3%.

Consider `CCOC(=O)C1(c2ccccc2)CCCN1C(=O)CN1C(=O)c2ccccc2C1=O` (configuration not stated), for which the inhibition was -40.9%.

For `NCC(c1ccccc1)N1CCCC1` (configuration not stated), the inhibition is -3.2%.

Turning to `CCOC(=O)c1c(C)oc2nc(COc3ncnc4c3cnn4-c3ccccc3)nc(N)c12`, the inhibition was -27.9%.

Take `CCOC(=O)c1c(NC(=O)Cc2ccccc2)sc(C(=O)Nc2cccc(C(F)(F)F)c2)c1C`: the inhibition is 8.1%.

On to `Clc1cccc(-c2cc(-c3nc(-c4ccccc4)no3)[nH]n2)c1`, for which the inhibition is -20.2%.

Turning to `O=C(NN1C(=O)/C(=C/c2ccc(-c3ccc([N+](=O)[O-])cc3)o2)SC1=S)c1ccccc1[N+](=O)[O-]`, the inhibition was -1.8%.

In the case of `Cn1c(=O)n(C)c2cc(N3CCOCC3)c(NS(=O)(=O)c3ccc4c(c3)CCCC4)cc21`, the inhibition is -20%.

Take `Cc1ccc2nsnc2c1S(=O)(=O)NCCc1c(C)[nH]c2ccccc12`: the inhibition was -75.9%.

`COc1cc(=O)[nH]c(SC(C)C(=O)Nc2ccccc2)n1` (configuration not stated): the inhibition was -5.6%.

For the compound `OC(Cc1nc2ccccc2o1)c1ccccc1` (configuration not stated), the inhibition is -3.6%.

As to `COc1ccc(C2CC(=O)C3=C(C2)NC(C)=C(C(=O)Nc2ccc(C)cc2)C3c2ccccc2)cc1OC` (configuration not stated), the inhibition is -11.7%.

Take `CNC(=O)c1ccc(N2CCOc3ccc(Cl)cc32)s1`: the inhibition was 14.6%.

In the case of `O=C(Nc1c[nH]c(=O)[nH]c1=O)c1ccco1`, the inhibition was -1.3%.

For the compound `Cc1nnc(NC(=O)Cn2cnc3oc(C)c(C)c3c2=O)s1`, the inhibition was -21.8%.
